For some assays here: Measured potencies and affinities stand elsewhere. The source made the active and inactive calls.
Columns and labels:
[1] = Ebola virus entry assay, green fluorescence channel
[2] = Ebola virus entry assay, blue channel fluorescence
[3] = qHTS profiling of the MIPE4 collection as inhibitors of Plasmodium falciparum (3D7) proliferation (AID 743344);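 note: scaled between DMSO vehicle wells and 0.29 µM artemisinin as full inhibition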; settings: P. falciparum 3D7 in erythrocytes, SYBR Green DNA fluorescence, 72 h; at 28.5 µM (top of the series) unless noted
Summary of the method: (§1)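 Parasite DNA was quantified by SYBR Green I fluorescence (ex 485, em 535 nm) after overnight lysis in saponin/Triton buffer at room temperature. Cultures at 0.3% parasitemia and 2.5% hematocrit were first exposed to compound for 72 h at 37 C; signals were normalised to artemisinin (0.29 uM) and vehicle wells.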

[4] = qHTS profiling of the MIPE4 collection as inhibitors of Plasmodium falciparum (DD2) proliferation (AID 743345); settings: P. falciparum Dd2 in erythrocytes, SYBR Green DNA, 72 h; at 28.5 µM (top of the series) unless noted
Summary of the method: as §1

[5] = qHTS profiling of the MIPE4 collection as inhibitors of Plasmodium falciparum (DD2) proliferation (Rep 2) (AID 743346); settings: P. falciparum Dd2 in erythrocytes, SYBR Green DNA, 72 h; at 28.5 µM (top of the series) unless noted
Summary of the method: as §1

[6] = qHTS profiling of the MIPE4 collection as inhibitors of Plasmodium falciparum (HB3) proliferation (AID 743347);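 note: plate controls were DMSO vehicle wells for no effect and artemisinin wells for full effect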; settings: P. falciparum HB3 in erythrocytes, SYBR Green DNA, 72 h; at 28.5 µM (top of the series) unless noted
Summary of the method: as §1

[7] = Ebola virus entry assay, blue channel fluorescence; remark: listed apart in the source
[8] = Ebola virus entry assay, green fluorescence channel; remark: listed apart in the source
Throughout, for efficacy: 0% is about no effect.

## O=C(OCC1(COC(=O)c2cccnc2)CCCC(COC(=O)c2cccnc2)(COC(=O)c2cccnc2)C1O)c1cccnc1
[1]
  efficacy: -19.2% (inactive)
[2]
  outcome: inactive

## Oc1ccccc1
[1]
  efficacy: 23.9% (inactive)
[2]
  outcome: inactive

## CCCCCCCCCCCCCCCC(=O)O
[1]
  efficacy: -6.91% (inactive)
[2]
  outcome: inactive

## CCCC(CCC)(C(=O)OCC)C(=O)OCC
[1]
  efficacy: 21% (inactive)
[2]
  outcome: inactive

## COC(=O)c1ccc(NC(C)=O)cc1OC
[1]
  efficacy: 15.6% (inactive)
[2]
  outcome: inactive

## O=c1[nH]cnc2[nH]ncc12
[3]
  parasite growth, % of DMSO control: 105%
[4]
  parasite growth remaining, % of DMSO control (lower = more inhibition): 91.2%
[5]
  parasite growth, % of control (lower = inhibition): 153%
[6]
  growth, % of control: 93.3%
[1]
  efficacy: -34% (inactive)
[2]
  outcome: inactive

## Cn1c(=O)c2[nH]cnc2n(C)c1=O
[3]
  parasite growth, % of DMSO control: 85.4%
[5]
  parasite growth, % of control (lower = inhibition): 114%
[6]
  growth, % of control: 96.9%
[1]
  efficacy: -18.7% (inactive)

## CCCc1nc(C(C)(C)O)c(C(=O)OCc2oc(=O)oc2C)n1Cc1ccc(-c2ccccc2-c2nn[nH]n2)cc1
[7]
  outcome: inactive
[8]
  outcome: inactive

## CC1(C)S[C@@H]2[C@H](NC(=O)C(c3ccccc3)S(=O)(=O)O)C(=O)N2[C@H]1C(=O)O (stereo not given in full)
[1]
  efficacy: 24.6% (inactive)
[2]
  outcome: inactive

## Clc1cccc(Cl)c1NC1=NCCN1
[1]
  efficacy: -12.5% (inactive)
[2]
  outcome: inactive

## COc1cc(/C=C/C(=O)O[C@H]2CC[C@]34C[C@]35CC[C@]3(C)[C@@H]([C@H](C)CCC=C(C)C)CC[C@@]3(C)[C@@H]5CC[C@H]4C2(C)C)ccc1O
[1]
  efficacy: -25.4% (inactive)
[2]
  outcome: inactive

## CC(=O)Oc1cccc(O)c1
[1]
  efficacy: -10.5% (inactive)
[2]
  outcome: inactive

## CN1C(=O)CCS(=O)(=O)C1c1ccc(Cl)cc1 (stereo not given)
[3]
  parasite growth, % of DMSO control: 98.6%
[4]
  parasite growth remaining, % of DMSO control (lower = more inhibition): 91.5%
[5]
  parasite growth, % of control (lower = inhibition): 126%
[6]
  growth, % of control: 109%
[1]
  efficacy: 19.9% (inactive)
